From PubChem
Rows were chosen to be rich in hits. Some 2.4% of all compounds tested hit in one or more screens of this group.
zVAD death inh – inhibitors of zVAD-triggered necroptosis, primary screen, L929 cells | L929 zVAD necroptosis rescue, ATP luminescence, 24 h; with zVAD 60 µM | viability rescue, % at 10 µM | hit rate 0.38% among 220,000 | AID 1377, 2008;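 active = activation, scaled between plate controls, above about 75%, limit read from the data; inactive = activation under that limit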;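 note: 0% = zVAD with DMSO and 100% = DMSO alone without zVAD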
WT yeast gro inh – growth inhibition of WT strain, primary screen, mitochondrial fusion inhibitor project, WT and mutant strains, chemical genetic | hit rate 2.1% among 190,000 | AID 1362, 2008 | mitochondrial fusion phenotypic screen | inhibition, % at 10 µM; in the data active = inhibition above about 58%; tested in S. cerevisiae
PERK inhibitor – block of dimerizer-induced PERK translation repression, primary screen, PERK inhibitor project, CHO PERK-DD cells, SEAP luminescence, HTS; AID 1416, 2008; CHO PERK-DD fusion, SEAP luminescence translation reporter; Eukaryotic translation initiation factor 2-alpha kinase 3 (Homo sapiens), Q9NZJ5; inhibition, % at 5.6 µM; hit rate 0.17% among 220,000;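 active = inhibition above the mean inhibition of all tested compounds plus 3 SD, set separately per screening campaign, cut at about 2.9% in these data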;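 note: PERK kinase domain activated by AP20187 dimerizer at 100 nM; 0% = DMSO with dimerizer and 100% = rapamycin at 8.4 µM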
Target sequence (Q9NZJ5 whole entry, looked up, the tested form may be a part): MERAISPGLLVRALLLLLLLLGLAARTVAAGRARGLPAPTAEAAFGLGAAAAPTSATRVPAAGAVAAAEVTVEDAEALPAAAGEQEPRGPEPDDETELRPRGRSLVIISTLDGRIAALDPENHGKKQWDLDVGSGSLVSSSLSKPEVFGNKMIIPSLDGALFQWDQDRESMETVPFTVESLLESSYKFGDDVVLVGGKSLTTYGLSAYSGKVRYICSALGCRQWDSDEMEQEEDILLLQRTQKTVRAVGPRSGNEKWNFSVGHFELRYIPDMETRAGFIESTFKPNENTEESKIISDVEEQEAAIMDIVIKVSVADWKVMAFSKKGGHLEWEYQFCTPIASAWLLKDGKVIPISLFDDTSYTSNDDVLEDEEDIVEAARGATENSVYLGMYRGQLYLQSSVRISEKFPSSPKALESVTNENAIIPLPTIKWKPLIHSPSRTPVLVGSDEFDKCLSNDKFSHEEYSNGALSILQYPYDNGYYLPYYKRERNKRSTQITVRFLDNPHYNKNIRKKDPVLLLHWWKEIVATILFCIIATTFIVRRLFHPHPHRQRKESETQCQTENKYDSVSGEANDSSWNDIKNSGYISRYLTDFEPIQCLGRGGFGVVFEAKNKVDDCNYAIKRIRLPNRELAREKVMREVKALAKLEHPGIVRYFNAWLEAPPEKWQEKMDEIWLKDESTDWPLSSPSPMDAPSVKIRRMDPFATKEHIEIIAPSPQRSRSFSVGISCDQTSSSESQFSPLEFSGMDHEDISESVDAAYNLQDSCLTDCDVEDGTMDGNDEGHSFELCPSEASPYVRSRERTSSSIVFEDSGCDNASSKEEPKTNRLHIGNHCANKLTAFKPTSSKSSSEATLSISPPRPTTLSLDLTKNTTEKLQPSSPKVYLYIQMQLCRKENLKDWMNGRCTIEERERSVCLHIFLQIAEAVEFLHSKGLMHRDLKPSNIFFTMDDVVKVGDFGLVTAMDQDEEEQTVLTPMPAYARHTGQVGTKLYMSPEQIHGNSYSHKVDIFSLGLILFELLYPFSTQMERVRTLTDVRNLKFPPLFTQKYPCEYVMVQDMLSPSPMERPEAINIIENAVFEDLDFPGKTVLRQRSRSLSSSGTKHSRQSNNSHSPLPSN
Redox H2O2 prof – compounds producing H2O2 with reducing agent – biochemical, NIH compound library profiling, artefact control for MLSCN library redox annotation, primary screen; AID 878, 2007; activation, % at 10 µM; hit rate 0.03% among 200,000; DTT-dependent redox cycling H2O2, phenol red/HRP absorbance; 100% = 100 µM peroxide control, 0% = buffer;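 active = activation of at least 50% relative to the plate's high and low controls in the primary single-dose screen; inactive = activation below 50%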;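 note: compound incubated with DTT at 0.8 mM final as the reducing agent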
PKD1 inh – inhibitors of human PKD1 kinase, biochemical, fluorescence polarization. Serine/threonine-protein kinase D1 (Homo sapiens), Q15139. PKD1 kinase fluorescence polarization assay. inhibition, % (concentration not given with the values). hit rate 0.056% among 200,000. AID 797, 2007; in the data active = inhibition above about 50%
TNF death inh – inhibitors of TNF-alpha triggered necroptosis, primary screen, cell-based, Jurkat FADD-/-, single concentration. Jurkat FADD-/- TNF necroptosis rescue, ATP luminescence, 24 h; 0 = TNF only, 100 = no-TNF cells. activation (protection from cell death), % at 10 µM. hit rate 0.068% among 220,000;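 active = activation, meaning protection from cell death, of at least 50% relative to plate controls; inactive = activation below 50%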;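 note: necroptosis triggered by 40 ng/mL TNF-alpha added together with compound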
The depositor's hits bear a star; . = not tested or not shown.

SMILES	zVAD death inh	WT yeast gro inh	PERK inhibitor	Redox H2O2 prof	PKD1 inh	TNF death inh
CCOc1ccccc1NC(=O)NC(=O)N(C)S(=O)(=O)c1ccc(C)cc1	1	62*	0	-1	0	17
CCNC(=S)N/N=C/c1cc(C)n(-c2ccc(Cl)cc2)c1C	-1	73*	-1	0	1	-4
COc1ccc(N2C3=C(CC4=C2CCCC4=O)C(=O)CCC3)cc1	0	14	0	2	-5	-4
CCCn1c(/C=N/Nc2nc3ccccc3[nH]2)nc2ccccc21	56	58*	-1	0	-3	-17
CCC(C)(C)c1ccc2c(c1)C(=O)c1ccccc1C2=O	0	76*	0	0	-2	0
CCCCNC(=O)/C(C#N)=c1\s/c(=C\c2ccccc2OC(F)F)c(=O)n1CCCOC	1	-4	1	2	9	3
OCCOc1cccc(CN2CCC(CO)(CCOc3ccccc3)CC2)c1	-1	-17	-1	-1	1	3
C/C(N)=C(/C#N)C(=O)CSc1nnnn1-c1ccccc1	0	94*	0	4	-4	-1
C/C(=N\N=C(/N)SC1CC(=O)N(c2cccc(Cl)c2)C1=O)c1cccs1 (stereo not drawn)	0	94*	0	-5	12	-1
CCOc1cc(CNCCO)cc(Br)c1OCc1ccccc1Cl	63	98*	-1	-5	-6	-19
Cc1nc(-c2cccc(NS(=O)(=O)c3ccc4ccccc4c3)c2)cs1	0	60*	1	2	-5	0
O=C1NC(=O)/C(=C\c2ccc(O)cc2O)S1	16	-9	1	-1	-6	2
O=C(O)/C=C/c1ccc(-n2ccnc2)cc1	1	.	1	.	.	0
Cc1ccc(NC(CNS(=O)(=O)c2ccc(Cl)cc2)c2ccccc2)cc1 (stereo not drawn)	1	88*	0	2	8	1
CCN(CCCNC(=O)C1CCC(=O)N1Cc1ccc(F)cc1)c1cccc(C)c1 (stereo not drawn)	0	12	0	3	0	-6
CN(C)c1cc[n+](CC(=O)Nc2ccc(Oc3ccccc3)cc2)cc1	1	76*	1	2	-3	-12
O=C1C=C(NCc2ccc3c(c2)OCO3)CC(c2ccccc2)C1 (stereo not drawn)	3	-13	0	0	-5	0
CCn1cc(C(=O)OCC(=O)OC2CC(C)CCC2C(C)C)c(=O)c2ccc(C)nc21 (stereo not drawn)	0	70*	0	14	-4	-1
O=C(Nc1ccccc1-c1nc2ccccc2[nH]1)c1sc2ccccc2c1Cl	0	10	1	1	-2	2
COc1ccccc1-c1cc(C(F)(F)F)nc(N2CCCCC2)n1	1	74*	0	0	-5	0
CC(C)n1c2ccccc2c2cc([N+](=O)[O-])ccc21	1	6	0	0	-7	1
O=C1NCCN/C1=C\C(=O)c1cccc(Br)c1	0	.	1	.	.	0
O=C(Nc1ccc(S(=O)(=O)N2CCCC2)cc1)c1cnccn1	3	-11	1	-1	1	0
Cn1nc(C(F)(F)F)c2cc(NC(=O)OCc3ccc(F)cc3)sc21	0	79*	0	-5	5	2
COc1ccc(C)cc1N(C(=O)COc1cccc(F)c1)c1nc2ccccc2s1	0	36	1	1	-2	2
SMILES	zVAD death inh	WT yeast gro inh	PERK inhibitor	Redox H2O2 prof	PKD1 inh	TNF death inh
Cc1c(/C=N\NC(=O)C2COc3ccc(C(C)(C)C)cc3O2)c2ccccc2n1C (stereo not drawn)	6	29	0	0	6	2
CC(=O)Nc1cccc(C(=O)OC(C(=O)c2ccc(C)c(C)c2)c2ccccc2)c1 (stereo not drawn)	83*	11	-1	1	9	-9
CCC(C)/C(C)=N/NC(=O)c1ccc(COc2ccc(Cl)c(C)c2)cc1 (stereo not drawn)	0	72*	0	0	-20	3
O=C1c2ccccc2-n2c1nc1ccccc1c2=O	6	66*	1	0	0	-6
O=C(O)CC(Sc1n[nH]c(=S)s1)C(=O)O (stereo not drawn)	0	.	2	.	.	2
Cc1ccc2nc(-c3ccccn3)c(Nc3ccccc3C)n2c1	2	76*	-2	-1	-3	-4
c1ccc2c(c1)nc(CN1CCOCC1)n1c3ccccc3nc21	-1	81*	-1	1	-2	-1
CSCCC(NS(=O)(=O)c1ccccc1F)C(=O)OCc1ccccc1Cl (stereo not drawn)	1	38	0	-1	-5	0
Cc1cccc(N2CCN(C(=O)c3c(C)nn(Cc4ccccc4Cl)c3C)CC2)c1C	0	60*	-2	1	-2	-8
CCOC(=O)c1cnc2ccc(C(=O)OC)cc2c1Nc1ccc2c(c1)OCCO2	34	32	0	0	-3	-1
Cc1ccccc1OCCSCc1nc2ccccc2[nH]1	1	75*	-1	0	-2	2
CC(=O)N1N=C(c2ccc(Br)cc2)CC1c1cn(C)c2ccccc12 (stereo not drawn)	1	74*	0	0	1	3
CCc1nc(SCC(=O)c2cccs2)c2oc3ccccc3c2n1	1	-25	1	-3	5	-2
O=C(Nc1cccc(F)c1)c1cc(S(=O)(=O)NCCC2=CCCCC2)ccc1F	5	60*	1	1	-5	0
CC1=NN(c2cccc(C(=O)O)c2)C(=O)/C1=C\C=C/c1ccccc1	54	9	1	0	-3	36
CC(C)[C@H](NC(=O)CCCn1nnc2ccccc2c1=O)C(=O)O	0	.	1	.	.	4
CCOC(=O)C1CSC(CC(=O)Nc2ccc(OC(F)(F)F)cc2)C(=O)N1 (stereo not drawn)	1	.	1	.	.	5
COc1ccc(C(=O)/C=C/C(=O)N(CC(=O)NC2CCCCC2)Cc2cccs2)c(O)c1	16	65*	-2	-1	5	-12
COc1ccc(N(CCC(=O)O)S(=O)(=O)c2ccc(C)cc2C)cc1	1	-13	1	-1	7	1
CS/C(=N\S(=O)(=O)c1cccs1)Nc1ccc(Br)cc1F	1	16	0	0	5	2
CCOc1ccc(CN(C)CC(=O)Nc2ccc([N+](=O)[O-])cc2Cl)cc1	4	14	1	0	0	3
Cc1ccc2c(c1)c1c(n2CC(O)CNC2CCCCC2)CCCC1 (stereo not drawn)	-2	93*	0	-1	1	-11
COC(=O)c1ccc(-c2sc3nc(N4CCOCC4)c4c(c3c2N)CCCC4)o1	0	62*	-1	0	1	-3
